# High-throughput results from PubChem.
# Mtb hypoxia inh: inhibitors of hypoxia-regulated fluorescent reporter in Mycobacterium tuberculosis; M. tuberculosis hypoxia-regulated fluorescent reporter, fluorescence; 300,000 compounds, 0.1% hits; fluorescence inhibition, % (no concentration beside the values); in the data active = fluorescence inhibition mostly above about 23%, no sharp cut-off; inactive = mostly below about 17%
# PrP 5UTR inh: inhibition of PrP 5' UTR reporter expression | cell-based PrP 5' UTR mRNA reporter, plate reader | AID 488862 | 340,000 compounds, 0.35% hits | inhibition, % (test concentration not listed); in the data active = inhibition above about 52%; also: 0 = median of the neutral control wells
# FadD28 binding: blocks FadD28 binding to the bisubstrate probe. inhibition, % at 12.5 µM. 360,000 compounds, 0.22% hits. AID 588549. fluorescence polarization; in the data active = inhibition above about 8.5%, passing the limit was not always enough
# TcdB inh: TcdB glycohydrolase inhibition. P18177. TcdB glycohydrolase enzymatic assay, plate reader. inhibition, % at 9.99 µM. 350,000 compounds, 0.24% hits. AID 652162; in the data active = inhibition above about 10%
# Target sequence (P18177 whole entry, looked up): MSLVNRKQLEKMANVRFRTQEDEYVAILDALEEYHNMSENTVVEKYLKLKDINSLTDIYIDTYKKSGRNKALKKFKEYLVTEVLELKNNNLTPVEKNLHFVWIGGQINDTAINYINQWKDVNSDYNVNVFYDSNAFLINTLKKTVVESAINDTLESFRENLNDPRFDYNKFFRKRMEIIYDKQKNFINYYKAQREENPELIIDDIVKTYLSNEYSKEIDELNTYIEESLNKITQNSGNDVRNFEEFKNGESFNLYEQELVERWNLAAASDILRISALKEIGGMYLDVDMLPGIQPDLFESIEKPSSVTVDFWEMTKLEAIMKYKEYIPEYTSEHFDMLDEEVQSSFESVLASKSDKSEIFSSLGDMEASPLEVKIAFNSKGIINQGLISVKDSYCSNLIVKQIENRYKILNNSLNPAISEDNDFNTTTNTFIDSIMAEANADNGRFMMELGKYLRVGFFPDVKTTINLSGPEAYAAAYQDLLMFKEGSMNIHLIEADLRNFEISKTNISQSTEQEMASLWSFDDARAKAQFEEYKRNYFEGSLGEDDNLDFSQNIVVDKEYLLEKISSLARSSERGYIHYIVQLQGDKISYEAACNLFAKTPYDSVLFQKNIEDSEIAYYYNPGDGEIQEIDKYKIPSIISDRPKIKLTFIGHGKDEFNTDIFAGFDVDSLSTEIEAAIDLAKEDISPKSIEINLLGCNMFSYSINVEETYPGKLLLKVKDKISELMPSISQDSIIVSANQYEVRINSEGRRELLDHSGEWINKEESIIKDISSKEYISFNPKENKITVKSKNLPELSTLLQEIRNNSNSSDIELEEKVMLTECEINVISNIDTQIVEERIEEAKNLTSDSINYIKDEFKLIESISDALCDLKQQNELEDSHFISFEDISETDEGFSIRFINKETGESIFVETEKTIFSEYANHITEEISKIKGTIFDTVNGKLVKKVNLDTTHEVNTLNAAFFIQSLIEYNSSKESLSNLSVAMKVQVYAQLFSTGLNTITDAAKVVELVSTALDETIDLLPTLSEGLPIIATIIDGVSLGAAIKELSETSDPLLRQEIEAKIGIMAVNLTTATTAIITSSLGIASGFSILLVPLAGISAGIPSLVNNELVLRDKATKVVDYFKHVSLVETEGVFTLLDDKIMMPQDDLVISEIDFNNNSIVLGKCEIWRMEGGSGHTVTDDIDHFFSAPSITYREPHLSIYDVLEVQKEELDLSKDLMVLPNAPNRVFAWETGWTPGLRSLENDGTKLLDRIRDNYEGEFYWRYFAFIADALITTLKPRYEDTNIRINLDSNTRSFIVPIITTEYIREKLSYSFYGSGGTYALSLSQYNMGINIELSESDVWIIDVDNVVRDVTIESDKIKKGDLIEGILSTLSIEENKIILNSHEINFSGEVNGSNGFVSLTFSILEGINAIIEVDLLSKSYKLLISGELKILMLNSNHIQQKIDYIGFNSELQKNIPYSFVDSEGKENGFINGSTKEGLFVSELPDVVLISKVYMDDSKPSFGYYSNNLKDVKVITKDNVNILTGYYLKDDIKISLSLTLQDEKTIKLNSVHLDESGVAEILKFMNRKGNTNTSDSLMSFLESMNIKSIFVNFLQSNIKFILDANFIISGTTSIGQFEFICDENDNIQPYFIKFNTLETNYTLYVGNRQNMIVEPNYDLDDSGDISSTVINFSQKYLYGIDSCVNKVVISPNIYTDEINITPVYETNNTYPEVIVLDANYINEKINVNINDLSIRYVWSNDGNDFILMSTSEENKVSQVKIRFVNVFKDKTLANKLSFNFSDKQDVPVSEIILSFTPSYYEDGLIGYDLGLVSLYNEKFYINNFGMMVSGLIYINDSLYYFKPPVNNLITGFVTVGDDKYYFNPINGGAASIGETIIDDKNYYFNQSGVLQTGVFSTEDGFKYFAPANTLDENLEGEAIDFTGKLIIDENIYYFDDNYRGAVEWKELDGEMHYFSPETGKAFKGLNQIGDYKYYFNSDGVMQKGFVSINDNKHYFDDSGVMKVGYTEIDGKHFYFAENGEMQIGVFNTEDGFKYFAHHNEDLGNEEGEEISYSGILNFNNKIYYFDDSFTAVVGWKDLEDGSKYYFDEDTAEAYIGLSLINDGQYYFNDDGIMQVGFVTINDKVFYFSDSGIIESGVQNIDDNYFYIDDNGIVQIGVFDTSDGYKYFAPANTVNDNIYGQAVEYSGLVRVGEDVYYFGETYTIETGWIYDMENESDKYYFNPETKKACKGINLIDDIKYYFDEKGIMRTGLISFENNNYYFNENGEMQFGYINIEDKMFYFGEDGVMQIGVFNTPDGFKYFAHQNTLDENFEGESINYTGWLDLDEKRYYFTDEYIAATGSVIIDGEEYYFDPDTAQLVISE
# BioA inh: BioA (M. tuberculosis) enzyme inhibition. 360,000 compounds, 0.096% hits. purified M. tuberculosis BioA enzyme, plate reader. inhibition, % at 9.99 µM; in the data active = inhibition above about 40%
# SSB-PriA inh: inhibitors of Klebsiella pneumoniae PriA binding to SSB C-terminal tail | 430,000 compounds, 0.6% hits | inhibition, % at 33 µM | AID 1272365 | AlphaScreen SSBct-PriA binding, biotinylated peptide; in the data active = inhibition mostly above about 37%, no sharp cut-off; inactive = mostly below about 20%;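 also: plate controls were negative control peptide for no effect and reference peptide for full effect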
# The depositor's hits bear a star; i = inactive; x = no result given; ! = not confirmed by another sample. This is a sample that favours compounds with a hit; in the whole collection about 1% have one here.
SMILES,Mtb hypoxia inh,PrP 5UTR inh,FadD28 binding,TcdB inh,BioA inh,SSB-PriA inh
COc1ccc(C(F)(F)F)cc1NC(=O)CSc1ccc(NC(=O)C(C)C)nn1,x,x,x,x,x,-4
CC(=O)Nc1ccc(N2CCCC(C)C2)c([N+](=O)[O-])c1 (stereo unspecified),2,-3,2,2,x,9
COc1cc2ccccc2cc1C(=O)N(CCN(C)C)c1nc2c(C)cccc2s1,-12,-6,-2,3,-2,41*!
CCCCCC[N+](C)(C)CCSSCC[N+](C)(C)CCCCCC,8,-17,0,0,-2,2
COc1ccc(NC(=O)CSc2nc3ccccc3n2-c2ccccc2)c([N+](=O)[O-])c1,7,-25,0,-4,x,42*
COc1ccccc1NS(=O)(=O)c1ccc(N/N=C/c2ccccc2OCC(=O)O)c([N+](=O)[O-])c1,x,-18,19*,1,0,x
Cc1ccccc1N1CCN(Cc2c[nH]c3ccccc23)CC1,15,9,-1,2,-1,-4
COc1ccc(C)cc1S(=O)(=O)N1CCC(C(=O)N2CCN(C)CC2)CC1,11,-24,0,x,x,3
CCN(CCNC(=O)C1CCN(Cc2nc(-c3ccc(Cl)cc3)oc2C)CC1)c1ccccc1,-7,2,-2,x,-1,46*
CCOC(=O)C(O)C1CCc2c([nH]c3ccc(C)cc23)C1=O (stereo unspecified),0,-23,-3,0,1,-2
CCCNC(=O)N1[C@H](CO)[C@@H](c2ccccc2)[C@H]1CNC(C)=O,x,x,x,0,3,x
Clc1cccc(CSc2nccn2-c2ccccc2)c1,x,-33,4,x,1,53*
COc1cccc(NC(=O)Nc2ccc3c(c2)C(=O)N(C)[C@@H]2CC[C@H](CC(=O)O)O[C@H]2CO3)c1,x,x,x,x,0,x
C/C(=C\CNc1ncnc2nc[nH]c12)CO,x,-10,-4,-5,-1,-14
C=CC[C@@H](CC(=O)N[C@@H](CO)Cc1ccccc1)C(=O)N[C@H](COC(=O)[C@@H](CC=C)Cc1ccc(F)cc1)Cc1c[nH]c2ccccc12,x,-5,0,-1,-3,1
CC(=O)c1cccc(NC(=O)CSc2ccc(-c3ccccn3)nn2)c1,10,-4,0,3,7,48*!
CCN1CCCc2cc(CCNC(=O)C(=O)Nc3cccc(NC(C)=O)c3)ccc21,x,x,x,x,x,54*
Cc1nc(C(C)C)c(C(=O)Nc2nc(-c3ccccn3)cs2)s1,x,x,x,x,x,59*
O=C(CN1CC(=O)Oc2ccccc21)OCC(=O)c1ccc(F)cc1,0,-69,-5,-1,x,77*
CCOC(=O)C(Nc1ccc2ccccc2c1)C(=O)OCC,5,-27,-1,x,x,58*
CCCN1CCCc2cc(CCNS(=O)(=O)c3ccc(C)cc3)ccc21,x,x,x,x,x,71
CCN(CC)CCNc1ccc(C)c2sc3ccc(O)cc3c(=O)c12,x,-13,0,29*,x,68*
OCCN1CCN(Cc2ccc(O)c3ncccc23)CC1,x,x,x,x,x,115*
O=C(NN1CCOCC1)c1ccc(Cl)cc1[N+](=O)[O-],7,3,0,0,-1,1
CN(CCC#N)C(=O)COC(=O)C1c2ccccc2Oc2ccccc21,5,-24,1,1,3,5
SMILES,Mtb hypoxia inh,PrP 5UTR inh,FadD28 binding,TcdB inh,BioA inh,SSB-PriA inh
CCC(C)Nc1c([N+](=O)[O-])cc(C)cc1[N+](=O)[O-] (stereo unspecified),10,-19,-2,x,x,53*
COC(=O)c1ccc2nc(Nc3nc4cc5c(cc4s3)OCO5)sc2c1,x,x,x,x,x,-2
O=C(CCN1C(=O)/C(=C\c2ccco2)SC1=S)Nc1ccc(C(=O)O)c(O)c1,-4,8,15*,-1,0,-2
C=CC[n+]1c(C)csc1Nc1cccc(Br)c1,3,-17,6,1,x,61*
Oc1ccc(/C=N/Nc2ccnc3cc(Cl)ccc23)cc1O,x,-45,12*,0,x,x
CN(C)c1ccc(CNCCC(Cc2ccccc2)c2ccco2)cc1 (stereo unspecified),12,-5,-3,-2,-1,57*
O=C(C1=C[C@H](c2ccc(Br)cc2)C[C@H](OCc2ccc(CO)cc2)O1)N1CCN(Cc2ccccc2)CC1,x,x,x,1,-2,x
COc1ccc2c(c1)NC(C)(C)C=C2C,4,-25,-2,0,-1,9
COc1ccc(Br)c(C(=O)NCCn2nc(C)cc2C)c1,x,x,x,x,x,-12
COc1cc(OC)c(OC)cc1/C=C/c1cc(C(=O)O)c2ccccc2n1,8,-34,1,1,x,-7
O=[N+]([O-])c1ccccc1NN=Cc1ccccc1,16,x,x,x,x,-9
c1ccc(CSc2n[nH]c(-c3ccccn3)n2)cc1,x,x,x,x,x,59*
O=C(CN1C(=O)NC2(CCOc3ccccc32)C1=O)c1ccc(Cl)s1 (stereo unspecified),2,-6,9.6*,1,0,-2
COc1ccc(C(O)c2ncc(-c3ccccc3Cl)[nH]2)cc1F (stereo unspecified),x,x,-3,2,2,x
CCCC(=O)Nc1c(C(=O)OCC)[nH]c2ccccc12,6,-16,0,3,-2,39*
CO[C@H]1CN(C)C(=O)c2ccc(NC(C)=O)cc2OC[C@@H](C)N(CCc2ccccc2)C[C@@H]1C,x,x,x,2,6,x
COC(=O)c1ccc(NC(=O)COc2cccc3c2OC(C)(C)C3)cc1,11,-17,-2,0,0,46*!
COc1ccc(CC(=O)Nc2ccc(S(=O)(=O)NC(C)C)cc2)cc1,10,-6,0,x,1,-25
COc1ccc(C)cc1NC(=O)CSc1ccc(-c2ccccn2)nn1,0,-8,-2,0,3,52*
COC(=O)c1ccc(-n2c(C)cc(C(=O)CSc3ccc(NC(C)=O)cc3)c2C)cc1,-1,-5,-4,x,x,19
O=C(COC(=O)c1ccc([N+](=O)[O-])o1)Nc1ccc(F)cc1,35*,-13,-1,2,-1,4
Oc1ccccc1Oc1c(F)c(F)nc(N2CCCC2)c1F,1,-16,21*,1,6,-13
CCCCNC(=O)C1CCN(S(=O)(=O)N2CCOCC2)CC1,23,-40,0,10*,0,-2
